Screening data (PubChem BioAssay)
Hits are enriched below; roughly 3.7% of the tested compounds scored in any of these assays.
Tau fibril ThT = inhibitors of human tau fibril formation, thioflavin T binding | P10636 | Potency, µM (top dose mostly 57.4 µM), without a hit: at the top dose activity, negative = inhibition, usual class: inhibitors | recombinant tau K18 P301L, heparin-induced fibrillization, ThT fluorescence | actives 2.1% (n = 270,000); note: % is set by controls: 0 for no effect and ±100 for the full control effect; nearly all actives have a fitted effect of over 55% in size
Target sequence (P10636 561-689 P618L limits assumed): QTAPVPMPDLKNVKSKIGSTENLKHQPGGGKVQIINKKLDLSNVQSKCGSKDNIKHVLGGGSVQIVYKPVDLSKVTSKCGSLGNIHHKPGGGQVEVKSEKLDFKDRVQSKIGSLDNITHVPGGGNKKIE
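ThT emission at 510 nm, taken 1 hr after adding 30 uM dye, quantifies aggregates formed when 20 uM heparin acts on human tau K18 P301L for 6 hr at 37 C.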
Tau FP inhib = inhibitors of human tau fibril formation; P10636; K18 P301L tau heparin fibrillization, Alexa594 FP, 6 h; Potency, µM (series often up to 57.7 µM), for the others: at the highest dose activity, negative = inhibition, actives largely listed as inhibitors; actives 0.39% (n = 280,000); AID 1468; note: % is set by controls: 0 for no effect and ±100 for the full control effect; nearly all actives have a fitted effect of over 55% in size
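FP of Alexa 594-tau after heparin (20 uM) induction. Substrate: human K18 P301L, 15 uM unlabeled, 0.24 uM labeled. Buffer 100 mM sodium acetate pH 7. 6 hr, 37 C.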
Tau fluor cs = counter-screen for tau fibril formation inhibitors. tau K18 P301L Alexa594 fluorescence, heparin fibrillization. actives 0.93% (n = 280,000). Potency, µM (top dose mostly 57.7 µM), for the others: at the top dose activity change, negative = decrease. AID 1463; note: % is set by controls: 0 for no effect and ±100 for the full control effect; nearly all actives have a fitted effect of over 55% in size
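Human tau K18 P301L (15 uM unlabeled, 0.24 uM Alexa 594-labeled) in 100 mM sodium acetate pH 7 with 20 uM heparin, 6 hr at 37 C. ThT 30 uM added, 1 hr ambient; Alexa 594 FP and total fluorescence read at 555/632 nm.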
HttQ103 aggreg = inhibitors of mutant huntingtin aggregate formation in PC12 cells. PC12 HttQ103-GFP aggregates, Acumen cytometry, 40 h. Potency, µM (series often up to 46.1 µM), for the others: at the top dose activity change, negative = inhibition, most hits filed as inhibitors. actives 1.1% (n = 220,000); note: % is set by controls: 0 for no effect and ±100 for the full control effect; nearly all actives have a fitted effect of over 60% in size
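PC12 cells stably carrying ecdysone-inducible HTT exon 1 Q103–GFP were induced with tebufenozide (100 nM final) and treated with library compounds in titration. GFP aggregates in lysates were counted by laser scanning cytometry.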
HTT ATP protect = protects HTT-Q103 PC12 cells, measured by ATP. PC12 HTT-Q103 induced, cytoprotection, ATP luminescence, 40 h. Potency, µM (top dose mostly 56.4 µM), for inactives: cytoprotection (ATP increase), hits mostly activators. actives 0.14% (n = 230,000); note: % of control where 0% means no effect; nearly all actives have a fitted effect of over 45% in size
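Stable PC12 Q103-GFP cells in serum-supplemented, phenol red-free DMEM; induction by tebufenozide at 100 nM final; compound dose series; cell viability quantified luminescently from ATP.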
Starred values were filed as active, the others as inactive; u = inconclusive; x = no result shown; ! = repeats disagree; [ ] = another dose, or the depositor's remark. Calls come from the whole dose curve; as a rule, active = well fitted curve in the direction sought with a large enough effect; inconclusive = small, poorly fitted or top-dose-only effect, or another doubt; inactive = no such curve, though single readings can be large; an effect the other way counts as inactive or inconclusive. Potency is the fitted concentration of half-maximal effect.

SMILES	Tau fibril ThT	Tau FP inhib	Tau fluor cs	HttQ103 aggreg	HTT ATP protect
CCC(=O)Nc1ccc(-c2cc(-c3ccccc3)nc(-c3ccc(NC(=O)CC)cc3)n2)cc1	-8%	11µM*	u	-3%	-34%
Cn1c(SCc2ccc(F)cc2)nc2ccc(C(=O)NCc3ccc(F)cc3)cc21	-8%	0%	u	x	x
Cc1ccc(S(=O)(=O)N2CCCCC2C(=O)N2CCN(c3ccccc3F)CC2)cc1 (stereo not given)	-14%	3%	-13%	-13%	-2%
O=C(O)c1ccc(N2C(=O)/C(=C/c3ccc(-c4ccc([N+](=O)[O-])cc4)o3)C=C2c2ccccc2)cc1	4.5µM*	u	u	17%	x
N#CC1=C(N)Oc2n[nH]c(-c3ccccc3)c2C1c1cccnc1 (stereo not given)	u	-11%	-14%	16%	-7%
CCOC(=O)c1cnc2c(-c3ccccc3)cnn2c1N	-14%	1%	-10%	1%	-83%
COc1cc(C)ccc1OCCSc1nc2ccc(NC(=O)c3cccs3)cc2s1	1%	10µM*	5µM*[quencher]	x	x
CCN(CC)CCCC(C)Nc1c2ccc(Cl)cc2nc2ccc(OC)cc12 (stereo not given)	x	x	x	x	-337%
Cc1ccc(S(=O)(=O)NN2C(=O)/C(=C/c3ccccn3)SC2=S)cc1	u	3%	-2%	19%	9%[10 µM]
CCOC(=O)C1=NO[C@@]2(C=C(Br)C3(OCCCO3)[C@H]3O[C@H]32)C1	-12%[11.5 µM]	-5%[11.6 µM]	-5%[11.6 µM]	x	-5%[10 µM]
COc1cc(C(=O)Nc2cccc(OCc3cc(=O)n4c(C)csc4n3)c2)cc(OC)c1OC	-1%	u	u	x	x
O=c1c(N2CCc3ccccc3C2)csc2ccccc12	14µM*	0%	-21%	x	x
CO/N=C/c1ccc(N2CCN(C(=O)c3ccc(Cl)cc3Cl)CC2)c([N+](=O)[O-])c1	u	11%	-21%	18µM*	-69%
N#C[C@@H](Cc1ccc(O)c(O)c1)C(=O)N1CCc2ccccc21	x	x	x	x	-21%[1.9 µM]
Cn1cccc1-c1nc2ccc(NC(=O)c3ccc([N+](=O)[O-])cc3)cc2[nH]1	1.3µM*	0%	u	3%	-25%
Cc1cc(C)c2[nH]c(=O)c(C(c3nnnn3CC3CCCO3)N3CCCC(C)C3)cc2c1 (stereo not given)	32µM*	u	-15%	21%	18%[10 µM]
COc1cccc(CNC(=O)C2CCCN(c3nn4cc(-c5ccc(C)cc5)nc4s3)C2)c1 (stereo not given)	u	10%	-13%	x	x
O=C1CC(c2ccccc2)c2ccccc21 (stereo not given)	3%	2%	4%	6%	4%[10 µM]
Nc1c(C(=O)NCc2ccc3c(c2)OCO3)c2nc3ccccc3nc2n1CCCN1CCOCC1	u	3%	u	u	-23%[0.074 µM]
CCCC(=O)N1CCN(c2ccc(NC(=O)c3cc4ccccc4o3)cc2)CC1	u	7%	-28%	u	2%[0.074 µM]
Cc1cc(N=NC(=O)c2ccccc2O)c2ccccc2c1O	14µM*	u	u	u	-119%
C=C1CC2C3C=C(C)C4=CC(=O)CCC4(C)C3CCC2(C)[C@@]1(OC(C)=O)C(C)=O (stereo not given in full)	x	x	x	-4%	5%
COc1ccc(-c2nc(C#N)c(NCc3ccc(C)cc3)o2)cc1OC	0%	10%	u	3%	-7%
C/C(=N\Nc1nc2ccccc2[nH]1)c1ccc2c(c1)OCO2	u	9%	u	u	-61%
O=c1c(N2CCN(c3cccc(Cl)c3)CC2)csc2ccc(Cl)cc12	8.9µM*	-5%	-29%	x	x
SMILES	Tau fibril ThT	Tau FP inhib	Tau fluor cs	HttQ103 aggreg	HTT ATP protect
CCCCOc1ccccc1CC1C(=O)Nc2ccc(Br)cc21 (stereo not given)	u	-8%	u	x	x
CCc1ccc(-c2nc(CSCC(=O)N3CCN(c4ncccn4)CC3)c(C)o2)cc1	u	3%	-8%	11µM*	-2%
Cc1ccc(C(=O)c2oc3ccccc3c2NC(=O)Cc2ccccc2)cc1	-18%	-17%	u	x	x
CN1/C(=C/C(=O)c2nc(S(C)(=O)=O)ncc2Cl)C(C)(C)c2ccccc21	5µM*	15%	-3%	37%[9.22 µM]	-103%[10 µM]
CCCC(=O)N1CCN(c2ccc(NC(=O)c3ccc(OCC)c([N+](=O)[O-])c3)cc2)CC1	u	3%	-21%	21%	-4%
COc1ccc(C(=O)N/C(=C\c2ccco2)C(=O)OCc2ccco2)cc1	x	-2%	-13%	31%[9.22 µM]	16%[10 µM]
CC(C)(C)c1nc(NC(=O)Nc2ccccc2)sc1Br	-17%	u	u	11µM*	-129%
CCOc1ccc(Br)cc1S(=O)(=O)Nc1ccc(C(=O)OCC(=O)Nc2ccc(C#N)cc2)cc1	-5%	25µM*	u	0%	-25%
Oc1[nH]c2ccccc2c1C=Nc1ccc2c(c1)OCCO2	11µM*	16%	u	-2%	-78%
O=C(c1nnsc1S(=O)(=O)c1ccc(Cl)cc1)N1CCOCC1	u	-8%	2%	13µM*	-161%
COc1cccc(/C=N/Nc2nc3ccccc3n3cnnc23)c1O	u	14%	-18%	8.9µM*	-42%[10 µM]
Fc1ccc(Nc2nc(SCc3cccc(Cl)c3)nc3ccccc23)cc1	11%	8.9µM*	u	x	x
COc1ccc2c(c1)S(=O)(=O)c1ccccc1N2	-7%	10%	u	14%[9.22 µM]	3%[10 µM]
COc1ccc2c(c1)O[C@@H](c1cccc(C(F)(F)F)c1)[C@H](OC(=O)Nc1cc(OC)c(OC)c(OC)c1)C2=O	-1%	4%	-19%	x	x
Cc1cc(C(=O)N/N=C/c2cccc([N+](=O)[O-])c2O)n[nH]1	14µM*	-4%	-21%	u	12%[10 µM]
Cc1cccc(N2CCN(C(=O)CCS(=O)(=O)c3ccc4c(c3)CC(=O)N4C)CC2C)c1 (stereo not given)	u	-5%	-13%	x	x
CCOC(=O)CNc1oc(-c2ccccc2)nc1-c1ccccc1	-7%	0%	-6%	x	u
Cc1ccc(NC(=O)Cn2c(=O)n(Cc3nc(-c4ccccc4)no3)c(=O)c3cc4c(cc32)OCO4)cc1F	19%	u	-17%	x	x
COC(=O)[C@@H]1O[C@@H](c2c(OC)c(OC)c(C)c(OC)c2OC)[C@H](C)[C@@H](O)[C@@H]1C	-5%[11.5 µM]	-1%[11.6 µM]	-3%[11.6 µM]	x	-3%[10 µM]
CCC(C)C(=O)Nc1nc(C)c(-c2csc(Nc3ccc(Cl)cc3)n2)s1 (stereo not given)	u	15%	14µM*[quencher]	u	-52%
Cn1cnnc1Sc1ccc(C(=O)OCC(=O)Nc2cc(Cl)cc(Cl)c2)cc1[N+](=O)[O-]	u	-4%	13µM*[quencher]	0%	0%[10 µM]
COc1cc(/C=C/C(=O)c2c(O)ccc3c(C)cc(=O)oc23)ccc1O	16µM*	-3%	-21%	-25%	-13%
CC(=O)Nc1ccc2c(c1)C(C)(C)C(C)N2C (stereo not given)	u	u	28µM*[fluorescent]	-22%	22%
